Drawing on the antibiotic and cytotoxicity screens of Wong et al. (2023), this text covers cytotoxicity call for 59 molecules.

Screen size: about 39,000 compounds; about 1,500 (3.8%) were called active. Only a selection was taken, and actives are over-represented in it overall.

This experiment relates to HSkMC (human skeletal muscle cells). In words: cytotoxicity call (relative viability < 0.9). Conditions: 10 µM.
As to `C[C@H]1CN([C@@H](C)CO)C(=O)c2cccc(NC(=O)Nc3ccc(F)cc3)c2O[C@H]1CN(C)CC1CCCCC1`, the cytotoxicity call was “inactive”.
For the molecule `O=C(C[C@H]1C=C[C@H](NC(=O)CN2CCOCC2)[C@@H](CO)O1)NC1CCCCC1`, the cytotoxicity call is “inactive”.
With `Cc1ccc(S(=O)(=O)N(C)C[C@H]2Oc3ccc(NC(=O)Nc4ccc(C(F)(F)F)cc4)cc3C(=O)N([C@H](C)CO)C[C@H]2C)cc1`, the cytotoxicity call is “active”.
On to `C[C@@H]1CN([C@@H](C)CO)C(=O)c2cccc(NC(=O)Nc3cccc4ccccc34)c2O[C@H]1CN(C)S(=O)(=O)c1cccs1`, for which the cytotoxicity call is “inactive”.
Regarding `CCOc1cc2ncc(C#N)c(Nc3ccc(OCc4ccccn4)c(Cl)c3)c2cc1NC(=O)/C=C/[C@H]1CCCN1C`, the cytotoxicity call was “inactive”.
For the molecule `Cc1nn(C[C@@H](O)Cn2cnc3c2c(=O)n(C)c(=O)n3C)c(C)c1Br`, the cytotoxicity call is “inactive”.
As for `COCC#Cc1ccc([C@@H]2[C@H]3CN(C(=O)CN4CCOCC4)CC(=O)N3[C@H]2CO)cc1`, the entry is “inactive”; as for `C[C@@H]1CN([C@@H](C)CO)C(=O)c2cc(NC(=O)Nc3ccc(F)cc3)ccc2O[C@@H]1CN(C)C(=O)Nc1ccc(C(F)(F)F)cc1`, “active”.
Regarding `C[C@@H]1CN([C@@H](C)CO)C(=O)c2cc(NS(C)(=O)=O)ccc2O[C@@H](C)CCCCO[C@@H]1CN(C)S(=O)(=O)c1cccs1`, the cytotoxicity call is “inactive”.
As for `C[C@@H]1CN([C@@H](C)CO)C(=O)c2cc(NC(=O)Nc3ccc(F)cc3)ccc2O[C@H]1CN(C)Cc1ccc(-c2ccccc2)cc1`, the cytotoxicity call is “active”.
Regarding `CO[C@@H]1CN(C)C(=O)c2ccc(NS(C)(=O)=O)cc2OC[C@H](C)N(C(=O)CN(C)C)C[C@@H]1C`, the cytotoxicity call was “inactive”.
Turning to `COc1ccccc1C#Cc1ccc2c(c1)O[C@@H](CN(C)Cc1cccnc1)[C@@H](C)CN([C@H](C)CO)S2(=O)=O`, the cytotoxicity call is “inactive”.
As for `C[C@H]1CN([C@@H](C)CO)C(=O)c2c(c3ccccc3n2C)-c2ccccc2CO[C@H]1CN(C)C(=O)c1ccc(F)cc1`, the entry is “inactive”; as for `Cc1c2oc3c(C)ccc(C(=O)N[C@@H]4C(=O)N[C@H](C(C)C)C(=O)N5CCC[C@H]5C(=O)N(C)CC(=O)N(C)[C@@H](C(C)C)C(=O)O[C@@H]4C)c3nc-2c(C(=O)N[C@@H]2C(=O)N[C@H](C(C)C)C(=O)N3CCC[C@H]3C(=O)N(C)CC(=O)N(C)[C@@H](C(C)C)C(=O)O[C@@H]2C)c(N)c1=O`, “active”.
On to `COC(=O)CCCCCCC(=O)Nc1ccc(NC(=O)CCCC[P+](c2ccccc2)(c2ccccc2)c2ccccc2)cc1`, for which the cytotoxicity call is “inactive”.
The value for `Cc1ccc(S(=O)(=O)N(C)C[C@@H]2Oc3c(NC(=O)Nc4ccc(C(F)(F)F)cc4)cccc3C(=O)N([C@H](C)CO)C[C@H]2C)cc1` was “inactive”; that for `CC(C)C[C@H]1NC(=O)N(C)C1=O` was “inactive”; that for `C[C@H](CO)N1C[C@H](C)[C@@H](CN(C)Cc2ccc(Cl)c(Cl)c2)Oc2ccc(NC(=O)Cc3cn(C)c4ccccc34)cc2C1=O` was “inactive”.
Take `Cc1ccc(S(=O)(=O)N(C)C[C@H]2Oc3c(NC(=O)Nc4ccc(C(F)(F)F)cc4)cccc3C(=O)N([C@H](C)CO)C[C@@H]2C)cc1`: the cytotoxicity call is “inactive”.
As for `CN1CCN(C(=O)C[C@@H]2C=C[C@@H](NS(=O)(=O)c3cccc(F)c3)[C@@H](CO)O2)CC1`, the entry is “inactive”; as for `COc1ccc(NC(=O)Nc2ccc3c(c2)C(=O)N([C@@H](C)CO)C[C@@H](C)[C@@H](CN(C)Cc2ccc(C(F)(F)F)cc2)OCCCC[C@@H](C)O3)cc1`, “inactive”.
For the molecule `C=CCC[C@@H](Cc1ccc(F)cc1)C(=O)OC[C@H]1CCCN1C(=O)[C@@H](CC=C)CC(=O)N(CCO)Cc1ccccc1`, the cytotoxicity call was “inactive”.
As for `Cc1ncc([N+](=O)[O-])n1C`, the cytotoxicity call is “inactive”.
Consider `C[C@H]1CN([C@@H](C)CO)C(=O)c2cc(NC(=O)C3CC3)ccc2O[C@H]1CN(C)Cc1ccc(Oc2ccccc2)cc1`, for which the cytotoxicity call is “inactive”.
For `CCCCCCCCCCCCCCCC[N+](C)(C)Cc1ccccc1.[Cl-]`, the cytotoxicity call is “active”.
In the case of `C[C@H](CO)N1C[C@H](C)[C@@H](CN(C)C(=O)CCCN(C)C)OCc2cn(nn2)CCCC1=O`, the cytotoxicity call is “inactive”.
With `Cc1ccc(S(=O)(=O)N(C)C[C@H]2Oc3ccc(NC(=O)Nc4ccc(C(F)(F)F)cc4)cc3CC(=O)N([C@@H](C)CO)C[C@@H]2C)cc1`, the cytotoxicity call was “inactive”.
As for `CN(C)CCCNC(=O)C[C@@H]1C=C[C@@H](NC(=O)Cc2cccnc2)[C@@H](CO)O1`, the entry is “inactive”; as for `CN(C)CCCCNC(=O)[C@H]1C[C@H]2C(=O)N[C@@H](Cc3ccccc3)C(=O)N2[C@H]1c1cccc(OCCO)c1`, “inactive”.
Take `C[C@@H]1CN([C@H](C)CO)C(=O)c2cccc(NS(=O)(=O)c3cn(C)cn3)c2O[C@H]1CN(C)C(=O)Nc1ccc2c(c1)OCO2`: the cytotoxicity call was “inactive”.
As for `O=C(NO)c1cn(-c2ccc(C[C@H]3C(=O)O[C@@H](Cc4ccccc4)[C@H]4[C@@H]5C=CCCC=C5CN43)cc2)nn1`, the entry is “inactive”; as for `C[C@@H]1CN([C@H](C)CO)C(=O)c2cccc(NC(=O)Nc3cccc4ccccc34)c2O[C@H]1CN(C)C(=O)Nc1ccc(C(F)(F)F)cc1`, “inactive”; as for `CN1C(=O)c2cc(NC(=O)c3ccc(C(F)(F)F)cc3)ccc2OC[C@@H]2O[C@H](CC(=O)NC3Cc4ccccc4C3)CC[C@H]21`, “inactive”.
The value for `C[C@H](CO)N1C[C@H](C)[C@H](CN(C)S(C)(=O)=O)Oc2c(NC(=O)CCCCCC(=O)Nc3ccccc3N)cccc2C1=O` was “inactive”; that for `COc1ccc(S(=O)(=O)N(C)C[C@H]2Oc3ccc(NS(=O)(=O)c4cn(C)cn4)cc3CC(=O)N([C@@H](C)CO)C[C@@H]2C)cc1` was “inactive”.
As for `C[C@H](CO)N1C[C@H](C)[C@H](CN(C)CC2CC2)Oc2ccc(NS(=O)(=O)c3cccs3)cc2C1=O`, the entry is “inactive”; as for `CC(=O)N1CCN(C(=O)Cc2ccc(S(C)(=O)=O)cc2)C[C@@H](O)C1`, “inactive”.
Regarding `CC[C@H](C)n1ncn(-c2ccc(N3CCN(c4ccc(OC[C@H]5CO[C@](Cn6cncn6)(c6ccc(Cl)cc6Cl)O5)cc4)CC3)cc2)c1=O`, the cytotoxicity call is “active”.
With `COc1cccc2c1C(=O)c1c(O)c3c(c(O)c1C2=O)CC(O)(C(C)=O)CC3OC1CC(N)C(O)C(C)O1.Cl` (stereo not given), the cytotoxicity call is “inactive”.
Turning to `C[C@H]1CN([C@@H](C)CO)C(=O)c2cc(NC(=O)Cc3cn(C)c4ccccc34)ccc2O[C@@H]1CN(C)Cc1ccc(Cl)c(Cl)c1`, the cytotoxicity call was “active”.
Take `COc1ccc(S(=O)(=O)N(C)C[C@H]2OCCCC[C@H](C)Oc3ccc(NS(=O)(=O)c4cn(C)cn4)cc3C(=O)N([C@@H](C)CO)C[C@H]2C)cc1`: the cytotoxicity call is “active”.
`C[C@@H]1CN([C@H](C)CO)C(=O)Cc2cc(NS(=O)(=O)c3cccs3)ccc2O[C@@H]1CN(C)Cc1ccc(Oc2ccccc2)cc1`: the cytotoxicity call is “active”.
Consider `Nc1nc(Cl)nc2c1ncn2[C@H]1C[C@H](O)[C@@H](CO)O1`, for which the cytotoxicity call is “active”.
For `C[C@@H]1CCCCO[C@H](CN(C)Cc2ccc(C(F)(F)F)cc2)[C@@H](C)CN([C@@H](C)CO)C(=O)c2cc(NC(=O)Nc3ccc(C(F)(F)F)cc3)ccc2O1`, the cytotoxicity call is “inactive”.
As for `COc1cc(Nc2c(C#N)cnc3cc(OCCCN4CCN(C)CC4)c(OC)cc23)c(Cl)cc1Cl`, the cytotoxicity call was “inactive”.
The value for `C[C@H](CO)N1C[C@H](C)[C@H](CN(C)Cc2ccc(C(=O)O)cc2)Oc2ccc(NC(=O)Nc3ccc(C(F)(F)F)cc3)cc2CC1=O` was “inactive”; that for `COc1ccc(S(=O)(=O)Nc2ccc3c(c2)C(=O)N([C@H](C)CO)C[C@H](C)[C@@H](CN(C)Cc2ccc(Cl)c(Cl)c2)OCCCC[C@H](C)O3)cc1` was “active”.
`C[C@@H]1CN([C@H](C)CO)C(=O)c2cc(C3=CCCC3)cnc2O[C@@H]1CN(C)C(=O)c1ccc2c(c1)OCO2`: the cytotoxicity call was “inactive”.
`C[C@H](CO)N1C[C@H](C)[C@H](CN(C)Cc2ccc(C(F)(F)F)cc2)Oc2ccc(NC(=O)CCCCCC(=O)Nc3ccccc3N)cc2CC1=O`: the cytotoxicity call is “inactive”.
As for `COc1ccc(CN(C)C[C@@H]2OCCCC[C@@H](C)Oc3ccc(NC(=O)Nc4ccc(C(F)(F)F)cc4)cc3C(=O)N([C@H](C)CO)C[C@H]2C)cc1`, the entry is “active”.
As for `C=CCC[C@@H](Cc1ccc(F)cc1)C(=O)OC[C@H](Cc1c[nH]c2ccccc12)NC(=O)[C@H](CC=C)CC(=O)N(CCO)Cc1ccccc1`, the cytotoxicity call is “inactive”.
On to `O=C1CN(C(=O)c2ccccc2)C(=S)N1`, for which the cytotoxicity call was “inactive”.
Turning to `C[C@@H]1CN([C@@H](C)CO)C(=O)c2cc(NS(=O)(=O)c3ccccc3)ccc2O[C@@H]1CN(C)Cc1ccc(-c2ccccc2)cc1`, the cytotoxicity call is “active”.
On to `C[C@@H]1CN([C@H](C)CO)C(=O)c2cc(NC(=O)Nc3ccc(F)cc3)ccc2O[C@@H]1CN(C)Cc1ccc(-c2ccccc2)cc1`, for which the cytotoxicity call was “active”.
In the case of `COc1ccc(S(=O)(=O)Nc2ccc3c(c2)C(=O)N([C@@H](C)CO)C[C@H](C)[C@@H](CN(C)Cc2ccc(C(F)(F)F)cc2)OCCCC[C@H](C)O3)cc1`, the cytotoxicity call was “inactive”.
On to `C[C@H]1CN([C@@H](C)CO)S(=O)(=O)c2ccc(C#Cc3ccncc3)cc2O[C@@H]1CN(C)C(=O)Nc1ccc2c(c1)OCO2`, for which the cytotoxicity call is “inactive”.
Regarding `COC(=O)CCC(C)C1CCC2C3C(O)CC4CC(O)CCC4(C)C3CC(O)C12C` (stereo not given), the cytotoxicity call was “inactive”.
Regarding `COc1ccc([Si](C)(C)[C@H]2[C@H](CC(=O)N(CCO)Cc3ccccc3)O[C@@]3(C(=O)N(Cc4cccc(N5CCCCC5=O)c4)c4ccccc43)[C@@H]2C)cc1`, the cytotoxicity call was “inactive”.
For `COc1cccc(-n2cc(C(=O)NO)nn2)c1`, the cytotoxicity call was “inactive”.
